Compound activity as filed in PubChem BioAssay.
The list is not random: actives were taken first. Their share in the collection is about 3.3%.
Jurkat NFkB inh = lowers PMA/ionomycin-induced NF-kB signal in Jurkat cells | PMA/ionomycin-induced NF-kB luciferase reporter, luminescence | inhibition, % at 4 µM | 330,000 compounds, 0.53% hits | AID 435003; in the data active means inhibition above about 50%
Gli-Sufu antag = Gli-Sufu pathway antagonism | 340,000 compounds, 0.74% hits | inhibition, % at 5 µM | Sufu-KO-LIGHT fibroblasts, Gli luciferase reporter luminescence | AID 588413;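 active means inhibition above about 55%, limit read from the data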;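 further: 0% = DMSO-treated cells and 100% = wells with medium but no cells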
esBAF inh = SWI/SNF esBAF complex inhibition | mouse ES cells, Bmi1-luciferase knock-in reporter, 24 h; 100% = twice the neutral-well signal | reporter increase, % at 12.5 µM | 350,000 compounds, 2% hits | AID 602393; in the data active means activation above about 40%; inconclusive means no clear call, values can overlap the other calls;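 further: 0% = median of the plate's neutral control wells and 100% = double that signal; a rise in the Bmi1 reporter signal indicates esBAF inhibition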
SMARCA2 act = increases SMARCA2 function in MMTV reporter cells; MG213 cells, MMTV-luciferase reporter, dexamethasone, overnight; activation, % at 9.1 µM; 370,000 compounds, 1% hits; AID 652017; in the data active means activation above about 7.8%;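 further: 0% = vehicle wells and 100% = reference activator wells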
697 NFkB inh = lowers PMA/ionomycin-induced NF-kB signal in 697 B cells; inhibition, % at 4 µM; 697 B-cell NF-kB luciferase reporter, 16 h; 330,000 compounds, 0.33% hits; AID 435022; in the data active means inhibition above about 35%
697 NFkB conf = inhibitors of the PMA/ionomycin-induced NF-kB reporter in 697 B cells, retest; shares compounds with 697 NFkB inh; 697 B-cell NF-kB luciferase, 16 h; inhibition, % at 4 µM; 2,000 compounds, 35% hits; in the data active means inhibition mostly above about 28%, no sharp cut-off; inactive means mostly below about 22%
* hit, by the source's call; i = inactive; ? = inconclusive; . = not tested or not shown.

SMILES | Jurkat NFkB inh | Gli-Sufu antag | esBAF inh | SMARCA2 act | 697 NFkB inh | 697 NFkB conf
CC(=O)Nc1nc(C)c(-c2csc(Nc3cccc([N+](=O)[O-])c3)n2)s1 | 17.8 | -6.5 | 2.7 | 0.5 | 45.2* | 8.9
Brc1cc2[nH]cnc2c2ccccc12 | -0.9 | 21.8 | 1.4 | -2.0 | 38.8* | 25.6
Cc1ccc(NC(=O)Cn2nnc(-c3ccc4c(c3)OCO4)n2)cc1F | -18.2 | 13.3 | -10.7 | 0.2 | -27.4 | .
CN1CCN(C(=O)C[C@H]2C=C[C@@H](NC(=O)Cc3ccccn3)[C@@H](CO)O2)CC1 | . | . | -1.2 | . | . | .
COc1ccc(CNC(=O)CSc2nnc3c(n2)[nH]c2ccc(OC)cc23)cc1 | 10.6 | -2.5 | -4.7 | -2.1 | 2.4 | .
CC1C(=O)N2CCCc3cc(NC(=O)c4ccccc4Br)cc1c32 (stereo not given) | 16.6 | 4.6 | . | 5.3 | 40.9* | 22.6
COc1ccc2[nH]c3nc(SC(C)C)nnc3c2c1 | -130.0 | -129.9 | -64.7 | 5.8 | -328.3 | -342.8
COc1ccc(C(=O)N/N=C/c2cc3ccccc3[nH]c2=S)cc1 | 16.0 | 4.7 | . | -3.3 | 36.2* | 1.5
Cc1noc(C)c1NC(=O)Nc1ccc2c(c1)C(=O)N([C@@H](C)CO)C[C@@H](C)[C@@H](CN(C)S(=O)(=O)c1c(C)noc1C)OCCCC[C@@H](C)O2 | . | . | -3.9 | . | . | .
Cc1ccc(NC(=O)C2CCCN(C(=O)c3ccc(Cl)cc3)C2)cc1 (stereo not given) | 3.5 | 3.5 | . | -0.3 | -3.5 | .
COc1ccc(S(=O)(=O)N(C)C[C@H]2Oc3c(NS(=O)(=O)c4ccccc4)cccc3C(=O)N([C@H](C)CO)C[C@H]2C)cc1 | . | . | -2.0 | . | . | .
COc1ccc(-c2cc3cc(F)ccc3cn2)cc1 | -5.6 | -117.6 | 5.1 | 2.3 | -254.7 | -263.4
COc1ccc(S(=O)(=O)N(C)C[C@@H]2OCCCC[C@H](C)Oc3ccc(NC(=O)CCC(F)(F)F)cc3C(=O)N([C@@H](C)CO)C[C@@H]2C)cc1 | . | . | 2.7 | . | . | .
Clc1ccc(NC2=NCCCCC2)cc1 | 8.5 | 16.1 | 3.4 | -5.2 | 36.0* | 4.2
Cc1ccc(C(=O)C[n+]2cc(-c3ccc(C)cc3)n3c2CCCCC3)cc1 | 46.2 | 88.4* | 5.0 | -7.3 | 80.5* | 54.2*
C[C@@H]1CN([C@@H](C)CO)C(=O)c2cc(NC(=O)Cn3cnnn3)ccc2O[C@@H]1CN(C)S(=O)(=O)c1ccc(Cl)cc1 | . | . | 2.4 | . | . | .
CCN1CCN(c2cc(C)c3cc(NC(=S)N4CCOCC4)ccc3n2)CC1 | 5.6 | 6.8 | . | 3.3 | 15.0 | .
Cc1ccc(NC(=O)c2ccc(-c3nn(C)c(=O)c4ccccc34)cc2)cc1 | 21.2 | 39.2 | -8.9 | -5.3 | 42.1* | 13.6
Brc1ccccc1-n1nnc(-c2cnc3ccccc3c2)n1 | -149.8 | -62.5 | ? | 5.7 | -305.7 | -320.8
CN1C(=O)c2cc(NC(=O)c3ccc(F)c(F)c3)ccc2OC[C@H]2O[C@H](CC(=O)N3CCOCC3)CC[C@@H]21 | . | . | -6.3 | . | . | .
O=C(C[C@H]1CC[C@H]2[C@@H](COC[C@H](O)CN2Cc2ccccc2F)O1)N1CCc2ccccc2C1 | . | . | -3.1 | . | . | .
CC(=O)Nc1ccc2nc(SCC(=O)O)sc2c1 | -9.0 | 5.2 | -8.4 | -0.4 | 35.9* | 7.4
Cc1ccc(S(=O)(=O)N(C)C[C@@H]2Oc3ccc(NC(=O)CCN4CCOCC4)cc3C(=O)N([C@H](C)CO)C[C@H]2C)cc1 | . | . | 1.6 | . | . | .
CC(=O)Nc1nc2ccccc2[nH]1 | -1.9 | -12.1 | . | -1.9 | 6.6 | .
Cc1ccn2c(c1)nc(=S)n2C(=O)c1ccccc1 | -119.3 | -48.4 | . | 4.7 | i | -405.2
SMILES | Jurkat NFkB inh | Gli-Sufu antag | esBAF inh | SMARCA2 act | 697 NFkB inh | 697 NFkB conf
O=C1c2ccccc2C(=O)c2c(Nc3ccc(CCO)cc3)ccc(O)c21 | -0.7 | 8.6 | -8.0 | -0.8 | -1.3 | .
Cc1noc(C)c1S(=O)(=O)Nc1ccc2c(c1)CC(=O)N([C@H](C)CO)C[C@H](C)[C@@H](CN(C)Cc1ccc(Cl)c(Cl)c1)O2 | . | . | 9.5 | . | . | .
Cc1noc(C)c1NC(=O)N(C)C[C@@H]1Oc2ccc(NC(=O)C3CC3)cc2C(=O)N([C@@H](C)CO)C[C@@H]1C | . | . | 0.5 | . | . | .
C[C@@H]1CN([C@@H](C)CO)C(=O)c2cccc(NS(=O)(=O)c3ccc(F)cc3)c2O[C@H]1CN(C)S(=O)(=O)c1ccc(F)cc1 | . | . | -5.2 | . | . | .
COCC(=O)Nc1ccc2c(c1)[C@@H]1C[C@@H](CC(=O)OC)O[C@H](CO)[C@@H]1O2 | . | . | 0.4 | . | . | .
CN(C)CCOC1c2ccccc2CSc2ccccc21 (stereo not given) | -27.2 | 3.3 | . | -1.7 | 7.3 | .
Cc1cc(NC(=O)CSc2nc3c(c(=O)n2C)SCC3)no1 | 6.7 | 10.4 | -2.5 | -1.7 | -20.1 | .
CN(C)C(/C=C/Nc1ccc(Br)cc1)=C(C#N)C#N | -13.4 | 8.7 | . | 3.6 | -4.3 | .
CC(=O)c1cc(C(=O)Nc2ccc3ccccc3c2)c(C)o1 | 1.3 | 38.7 | -2.7 | -3.2 | -2.0 | .
O=C(N/N=C/c1cccnc1)c1cc(-c2ccccc2OCc2ccccc2)n[nH]1 | 21.7 | 11.5 | . | -5.7 | 35.0* | 25.9*
CC(C)(C)C(=O)NNC(=O)c1cnccn1 | 0.5 | 3.3 | . | -0.6 | 45.3* | 10.2
COc1ccc(NC(=O)c2cc(-c3cccs3)on2)cc1OC | -15.2 | -13.2 | 10.5 | 2.7 | -2.9 | .
Cc1cccc(/N=C/c2sc3ccccc3c2O)n1 | -43.8 | 3.8 | 16.0 | 0.8 | -135.3 | .
CC(=O)Nc1ccc(NC(=O)C(C)Sc2nnc(-c3ccc4c(c3)OCO4)o2)cc1 (stereo not given) | -22.4 | -12.6 | 29.0 | -1.7 | 5.8 | .
CCCC#Cc1ccc2c(c1)O[C@H](CN(C)CCC)[C@H](C)CN([C@H](C)CO)S2(=O)=O | . | . | -3.3 | . | . | .
Cc1ccc(-n2nnnc2SCC(=O)NC(=O)Nc2ccc3c(c2)OCCO3)cc1 | -29.9 | -24.6 | ? | 2.0 | -27.3 | .
Cc1cc(/C=c2\sc3nc4ccccc4n3c2=O)c(C)n1-c1ccc(C(=O)O)cc1 | . | -17.5 | . | -0.8 | . | .
COc1ccc(CN(C)C[C@@H]2OCCCC[C@@H](C)Oc3ccc(NC(=O)Nc4ccccc4)cc3C(=O)N([C@H](C)CO)C[C@@H]2C)cc1 | . | . | 3.3 | . | . | .
COc1ccc(C(NC(C)=O)c2ccc3cccnc3c2O)c(OC)c1 (stereo not given) | 35.2 | 54.6 | -55.3 | . | -27.4 | .
Cc1nn(C)c(C)c1CN(C)C(=O)c1cnn2c1NC(c1ccccc1)CC2C(F)(F)F (stereo not given) | 14.2 | 20.2 | 6.8 | -5.2 | 39.4* | 26.8
COC(=O)[C@@H]1[C@@H](CO)[C@@H]2Cn3c(ccc(-c4cccc(F)c4)c3=O)[C@@H]2N1CC1CC1 | . | . | -0.4 | . | . | .
N#C/C(=N\Nc1ccccc1)C(N)=S | 10.4 | 12.8 | . | -2.9 | -19.1 | .
O=C(Nc1ccc2c(c1)OCCO2)C(=O)c1c[nH]c2ccccc12 | -63.1 | 15.8 | -0.4 | 1.9 | -376.8 | -465.9
C[C@@H]1CCCCO[C@@H](CN(C)Cc2ccc3c(c2)OCO3)[C@H](C)CN([C@H](C)CO)C(=O)c2cc(NC(=O)Nc3cccc4ccccc34)ccc2O1 | . | . | -4.1 | . | . | .
CN1[C@@H]2c3cccc(=O)n3C[C@@H]2[C@@H](CO)[C@@H]1C(=O)NCCc1ccccc1 | . | . | -2.0 | . | . | .
CCC(=O)Nc1ccc2c(c1)C(=O)N(C)C[C@@H](OC)[C@H](C)CN(C(=O)C1CC1)[C@H](C)CO2 | . | . | 2.8 | . | . | .
CCN(C[C@H]1N[C@@H](CO)[C@H]1c1ccccc1)C(=O)c1ccccc1 | . | . | 2.3 | . | . | .
